Assay results from publication PMC11006913.
Substitutions are numbered along the chain they refer to.

How the values were obtained:
Test in all cases: PBM; 200 nM protein, PBS
Conditions in all cases: dsDNA, one strand shown
SIX6 [1] = biological target: T1, SIX6 (Homo sapiens, UniProt O95475 114-200, L167I)
T1 sequence: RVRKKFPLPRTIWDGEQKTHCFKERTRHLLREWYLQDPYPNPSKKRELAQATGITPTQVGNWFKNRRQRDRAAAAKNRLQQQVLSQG

SIX6 [2] = biological target: T2, SIX6 (Homo sapiens, UniProt O95475 114-200, L143V)
T2 sequence: T1 sequence with L30V, I54L

SIX6 [3] = biological target: T3, SIX6 (Homo sapiens, UniProt O95475 114-200, H141N)
T3 sequence: T1 sequence with H28N, I54L

SIX6 [4] = biological target: T4, SIX6 (Homo sapiens, UniProt O95475 114-200, T165P)
T4 sequence: T1 sequence with T52P, I54L

SIX6 [5] = biological target: T5, SIX6 (Homo sapiens, UniProt O95475 114-200, L167M)
T5 sequence: T1 sequence with I54M

SIX6 [6] = biological target: T6, SIX6 (Homo sapiens, UniProt O95475 114-200, L143M)
T6 sequence: T1 sequence with L30M, I54L

SIX6 [7] = biological target: T7, SIX6 (Homo sapiens, UniProt O95475 114-200, L143I)
T7 sequence: T1 sequence with L30I, I54L

SIX6 [8] = biological target: T8, SIX6 (Homo sapiens, UniProt O95475 114-200, T165G)
T8 sequence: T1 sequence with T52G, I54L

SIX6 [9] = biological target: T9, SIX6 (Homo sapiens, UniProt O95475 114-200, T139Q)
T9 sequence: T1 sequence with T26Q, I54L

SIX6 [10] = biological target: T10, SIX6 (Homo sapiens, UniProt O95475 114-200, T165A)
T10 sequence: T1 sequence with T52A, I54L

SIX6 [11] = biological target: T11, SIX6 (Homo sapiens, UniProt O95475 114-200, L167V)
T11 sequence: T1 sequence with I54V

SIX6 [12] = biological target: T12, SIX6 (Homo sapiens, UniProt O95475 114-200)
T12 sequence: T1 sequence with I54L

SIX6 [13] = biological target: T13, SIX6 (Homo sapiens, UniProt O95475 114-200, T165I)
T13 sequence: T1 sequence with T52I, I54L

PROP1 [14] = biological target: PROP1 (Homo sapiens, UniProt O75360 56-141)
PROP1 [15] = biological target: PROP1 (Homo sapiens, UniProt O75360 56-141, R99H)
PROP1 [16] = biological target: PROP1 (Homo sapiens, UniProt O75360 56-141, F88S)
Sequence of PROP1 (Homo sapiens, UniProt O75360 56-141, F88S) (O75360 56-141 F88S): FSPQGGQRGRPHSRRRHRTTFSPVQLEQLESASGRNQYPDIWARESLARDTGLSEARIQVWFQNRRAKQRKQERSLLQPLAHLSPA

Sequence of PROP1 (Homo sapiens, UniProt O75360 56-141) (O75360 56-141): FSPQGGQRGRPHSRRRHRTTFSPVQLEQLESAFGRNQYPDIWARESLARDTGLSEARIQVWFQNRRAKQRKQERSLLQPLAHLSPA
Sequence of PROP1 (Homo sapiens, UniProt O75360 56-141, R99H) (O75360 56-141 R99H): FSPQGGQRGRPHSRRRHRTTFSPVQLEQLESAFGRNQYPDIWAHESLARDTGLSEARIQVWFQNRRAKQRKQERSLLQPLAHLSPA

Sequence	binding signal (SIX6 [1])	binding signal (SIX6 [2])	binding signal (SIX6 [3])	binding signal (SIX6 [4])	binding signal (SIX6 [5])	binding signal (SIX6 [6])	binding signal (SIX6 [7])	binding signal (SIX6 [8])	binding signal (SIX6 [9])	binding signal (SIX6 [10])	binding signal (SIX6 [11])	binding signal (SIX6 [12])	binding signal (SIX6 [13])	binding signal (PROP1 [14])	binding signal (PROP1 [15])	binding signal (PROP1 [16])
GAGTATCA	11.2 upbm affinity estimate (log intensity, higher = more binding, comparable within an allelic series)	10.2 upbm affinity estimate (log intensity, higher = more binding, comparable within an allelic series)	11.3 upbm affinity estimate (log intensity, higher = more binding, comparable within an allelic series)	9.54 upbm affinity estimate (log intensity, higher = more binding, comparable within an allelic series)	10.6 upbm affinity estimate (log intensity, higher = more binding, comparable within an allelic series)	10.9 upbm affinity estimate (log intensity, higher = more binding, comparable within an allelic series)	10.3 upbm affinity estimate (log intensity, higher = more binding, comparable within an allelic series)	11.3 upbm affinity estimate (log intensity, higher = more binding, comparable within an allelic series)	11.2 upbm affinity estimate (log intensity, higher = more binding, comparable within an allelic series)	11.2 upbm affinity estimate (log intensity, higher = more binding, comparable within an allelic series)	11 upbm affinity estimate (log intensity, higher = more binding, comparable within an allelic series)	10.9 upbm affinity estimate (log intensity, higher = more binding, comparable within an allelic series)	11.1 upbm affinity estimate (log intensity, higher = more binding, comparable within an allelic series)	–	–	–
CGCAGCGC	9.07 upbm affinity estimate (log intensity, higher = more binding, comparable within an allelic series)	8.94 upbm affinity estimate (log intensity, higher = more binding, comparable within an allelic series)	9.04 upbm affinity estimate (log intensity, higher = more binding, comparable within an allelic series)	8.96 upbm affinity estimate (log intensity, higher = more binding, comparable within an allelic series)	9.06 upbm affinity estimate (log intensity, higher = more binding, comparable within an allelic series)	9.12 upbm affinity estimate (log intensity, higher = more binding, comparable within an allelic series)	9.01 upbm affinity estimate (log intensity, higher = more binding, comparable within an allelic series)	8.94 upbm affinity estimate (log intensity, higher = more binding, comparable within an allelic series)	8.99 upbm affinity estimate (log intensity, higher = more binding, comparable within an allelic series)	8.97 upbm affinity estimate (log intensity, higher = more binding, comparable within an allelic series)	9.06 upbm affinity estimate (log intensity, higher = more binding, comparable within an allelic series)	8.95 upbm affinity estimate (log intensity, higher = more binding, comparable within an allelic series)	9.02 upbm affinity estimate (log intensity, higher = more binding, comparable within an allelic series)	6.83 upbm affinity estimate (log intensity, higher = more binding, comparable within an allelic series)	6.82 upbm affinity estimate (log intensity, higher = more binding, comparable within an allelic series)	6.74 upbm affinity estimate (log intensity, higher = more binding, comparable within an allelic series)
CTGATACC	11.3 upbm affinity estimate (log intensity, higher = more binding, comparable within an allelic series)	10.4 upbm affinity estimate (log intensity, higher = more binding, comparable within an allelic series)	11.3 upbm affinity estimate (log intensity, higher = more binding, comparable within an allelic series)	9.63 upbm affinity estimate (log intensity, higher = more binding, comparable within an allelic series)	10.6 upbm affinity estimate (log intensity, higher = more binding, comparable within an allelic series)	11 upbm affinity estimate (log intensity, higher = more binding, comparable within an allelic series)	10.4 upbm affinity estimate (log intensity, higher = more binding, comparable within an allelic series)	11.4 upbm affinity estimate (log intensity, higher = more binding, comparable within an allelic series)	11.4 upbm affinity estimate (log intensity, higher = more binding, comparable within an allelic series)	11.4 upbm affinity estimate (log intensity, higher = more binding, comparable within an allelic series)	11 upbm affinity estimate (log intensity, higher = more binding, comparable within an allelic series)	11.1 upbm affinity estimate (log intensity, higher = more binding, comparable within an allelic series)	11.1 upbm affinity estimate (log intensity, higher = more binding, comparable within an allelic series)	–	–	–
AGTGTATC	11 upbm affinity estimate (log intensity, higher = more binding, comparable within an allelic series)	10.3 upbm affinity estimate (log intensity, higher = more binding, comparable within an allelic series)	11 upbm affinity estimate (log intensity, higher = more binding, comparable within an allelic series)	9.91 upbm affinity estimate (log intensity, higher = more binding, comparable within an allelic series)	10.7 upbm affinity estimate (log intensity, higher = more binding, comparable within an allelic series)	11 upbm affinity estimate (log intensity, higher = more binding, comparable within an allelic series)	10.4 upbm affinity estimate (log intensity, higher = more binding, comparable within an allelic series)	11.1 upbm affinity estimate (log intensity, higher = more binding, comparable within an allelic series)	11.3 upbm affinity estimate (log intensity, higher = more binding, comparable within an allelic series)	11 upbm affinity estimate (log intensity, higher = more binding, comparable within an allelic series)	10.8 upbm affinity estimate (log intensity, higher = more binding, comparable within an allelic series)	11 upbm affinity estimate (log intensity, higher = more binding, comparable within an allelic series)	10.9 upbm affinity estimate (log intensity, higher = more binding, comparable within an allelic series)	–	–	–
AGTATATC	11 upbm affinity estimate (log intensity, higher = more binding, comparable within an allelic series)	10.3 upbm affinity estimate (log intensity, higher = more binding, comparable within an allelic series)	10.9 upbm affinity estimate (log intensity, higher = more binding, comparable within an allelic series)	9.93 upbm affinity estimate (log intensity, higher = more binding, comparable within an allelic series)	10.8 upbm affinity estimate (log intensity, higher = more binding, comparable within an allelic series)	10.9 upbm affinity estimate (log intensity, higher = more binding, comparable within an allelic series)	10.3 upbm affinity estimate (log intensity, higher = more binding, comparable within an allelic series)	10.9 upbm affinity estimate (log intensity, higher = more binding, comparable within an allelic series)	11 upbm affinity estimate (log intensity, higher = more binding, comparable within an allelic series)	10.8 upbm affinity estimate (log intensity, higher = more binding, comparable within an allelic series)	10.7 upbm affinity estimate (log intensity, higher = more binding, comparable within an allelic series)	10.8 upbm affinity estimate (log intensity, higher = more binding, comparable within an allelic series)	10.9 upbm affinity estimate (log intensity, higher = more binding, comparable within an allelic series)	–	–	–
